# Reference: PubChem BioAssay (Tox21)
# Results filed as inconclusive are left out. Entries that show only a call come without a potency. Values without a mark were called inactive. Active and inactive are the calls of the source. Unless noted, the call rests on the fitted dose curve; in most records, active means well fitted curve in the direction sought with a large enough effect in the repeat runs; inconclusive means weak or mixed curves; inactive means no such curve, though single readings can be large; an effect the other way counts as inactive or inconclusive.
# Key:
# [1] = qHTS assay to identify small molecule antagonists of the estrogen related receptor (ERR) signaling pathway (AID 1224819; further: nearly all actives have a fitted effect of over 50% in size; further: potency means the concentration at half of the fitted maximal effect)
# Method in brief: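 LOPAC library screened for antagonism as reduced One-Glo luminescence in ERR reporter cells (2,000/well). Compounds were added after 6 h pre-incubation and left 18 h at 37C; reading followed a 30 min room-temperature reagent step.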
# [2] = qHTS assay to identify small molecule agonists of the estrogen related receptor (ERR) signaling pathway (AID 1224820)
# Method in brief: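 Following a 6 h settling period, 2,000 ERR cells per well receive DMSO-dissolved compounds by pin tool and incubate 18 h at 37 C; agonist activity is scored from One-Glo luminescence read 30 min post-addition.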
# [3] = system: estrogen-related receptor alpha (ERRalpha) with PGC-1alpha coactivator, human; assay: qHTS assay to identify small molecule antagonists of the estrogen related receptor signaling pathway with the pleiotropic PPARgamma coactivator (PGC) (AID 1224821; calls by dose curve;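 further: series mostly up to about 46 µM; lower luminescence signal means antagonism of PGC/ERR signalling; nearly all actives have a fitted effect of over 50% in size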)
# Method in brief: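 Screening used NTP's PGC/ERR cells, dosed via pin tool with compound in DMSO alongside positive and negative controls. After 18 h at 37 C, One-Glo reagent sat 30 min at room temperature before luminescence detection.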
# [4] = qHTS assay to identify small molecule antagonists of the estrogen related receptor signaling pathway with the pleiotropic PPARgamma coactivator (PGC) cell viability counter screen (AID 1224822; further: potency means the concentration at half of the fitted maximal effect)
# Method in brief: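 Viability counter-screen read by fluorescence intensity after 30 min with CellTiter-Fluor at 37 C; PGC/ERR reporter cells were exposed to compounds for 17.5 h at 37 C following a 6 h preincubation.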
# [5] = qHTS assay to identify small molecule agonists of the estrogen related receptor signaling pathway with the pleiotropic PPARgamma coactivator (PGC) (AID 1224823)
# Method in brief: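 In this quantitative high-throughput screen, an 18 h, 37 C treatment of PGC/ERR cells with compounds in DMSO preceded a One-Glo luminescence read taken after 30 min at room temperature.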
# [6] = qHTS assay to identify small molecule antagonists of the estrogen related receptor (ERR) signaling pathway - cell viability counter screen (AID 1224818);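 further: series mostly up to about 46 µM; viability measured after 17.5 h of compound exposure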
# Method in brief: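 Cytotoxicity counter screen: fluorescence from CellTiter-Fluor, added after 17.5 h compound exposure at 37 C and read 30 min later. ERR cell line seeded at 2,000 cells/well, preincubated 6 h before dosing.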
Structure (SMILES),Potency [1],Potency [2],Potency [3],Potency [4],Potency [5],Potency [6]
CC(C)(O)[C@@H]1[C@H]2OC(=O)[C@@H]1[C@]1(O)C[C@H]3O[C@]34C(=O)O[C@H]2[C@]14C (tested in a mixture with another compound),inactive,inactive,inactive,inactive,inactive,–
CC(C)[C@H]1CN[C@H](C(=O)O)[C@H]1CC(=O)O,inactive,inactive,inactive,inactive,inactive,–
CN1C2CCC1CC(OC(c1ccccc1)c1ccccc1N)C2 (configuration not stated),inactive,inactive,inactive,inactive,inactive,–
c1ccc2cc(CC3=NCCN3)ccc2c1,–,–,–,inactive,–,inactive
CC1OC1P(=O)(O)O (configuration not stated),inactive,inactive,inactive,inactive,–,–
CCN1C[C@@]2(COC)C3[C@@H](OC)C4[C@H]1C3([C@@H]1C[C@@]3(O)[C@H](OC(=O)c5ccccc5)[C@@H]1[C@]4(OC(C)=O)[C@@H](O)[C@@H]3OC)[C@H](OC)C[C@H]2O,inactive,inactive,inactive,–,inactive,–
O=C(O)Cc1cnc[nH]1,inactive,inactive,inactive,inactive,inactive,–
O=C(N[C@H]1CN2CCC1CC2)c1ccc(Cl)cc1,inactive,inactive,inactive,inactive,inactive,–
CCCN1CCc2cc(O)cc3c2[C@H]1Cc1ccc(O)c(O)c1-3,inactive,inactive,inactive,–,–,–
CC(=O)c1c(O)c(C)c(O)c(Cc2c(O)c3c(c(C(=O)/C=C/c4ccccc4)c2O)OC(C)(C)C=C3)c1O,10.6 µM (active),inactive,–,3.48 µM (active),inactive,–
Clc1ccc(C(c2ccc(Cl)cc2)n2cc[n+](CC(OCc3ccc(Cl)cc3Cl)c3ccc(Cl)cc3Cl)c2)cc1 (configuration not stated),–,inactive,–,–,–,–
Oc1ccc2c3c1O[C@H]1c4[nH]c5c(c4C[C@@]4(O)[C@@H](C2)N(CC2CC2)CC[C@]314)C[C@@]1(O)[C@H]2Cc3ccc(O)c4c3[C@@]1(CCN2CC1CC1)[C@H]5O4,inactive,inactive,inactive,–,inactive,–
